GPT2 inhibitor: blocks human glutamate pyruvate transaminase 2; Q8TD30; Recombinant GPT2, coupled pyruvate oxidase/HRP Amplex Red fluorescence; Potency, µM (titrated, usually from 57.7 µM), for the others: top-dose activity change, negative = inhibition, actives largely listed as inhibitors; 100,000 compounds, 0.25% hits; active means well fitted inhibition curve with a large enough effect; inconclusive means small, poorly fitted or top-dose-only effect; further: nearly all actives have a fitted effect of over 60% in size
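Fluorescence read-out: pyruvate from GPT2 turnover coupled to pyruvate oxidase, HRP and Amplex Red (0.2mM ThPP, 0.2U/mL PO and HRP, 50uM Amplex final). Substrates 250uM a-KG, 2mM L-alanine; enzyme 10ng/uL; 30 min RT.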
NPR1 antag: human Npr1 receptor antagonism | 76,000 compounds, 1.6% hits | Potency, µM (top dose mostly 46.3 µM), inactives show at the top dose activity change, negative = inhibition, actives largely listed as inhibitors | HEK293 hNpr1 GloSensor cGMP, ANP-stimulated luminescence | P16066 | AID 1347048; calls by dose curve; further: nearly all actives have a fitted effect of over 60% in size
Target sequence (P16066 whole entry, looked up): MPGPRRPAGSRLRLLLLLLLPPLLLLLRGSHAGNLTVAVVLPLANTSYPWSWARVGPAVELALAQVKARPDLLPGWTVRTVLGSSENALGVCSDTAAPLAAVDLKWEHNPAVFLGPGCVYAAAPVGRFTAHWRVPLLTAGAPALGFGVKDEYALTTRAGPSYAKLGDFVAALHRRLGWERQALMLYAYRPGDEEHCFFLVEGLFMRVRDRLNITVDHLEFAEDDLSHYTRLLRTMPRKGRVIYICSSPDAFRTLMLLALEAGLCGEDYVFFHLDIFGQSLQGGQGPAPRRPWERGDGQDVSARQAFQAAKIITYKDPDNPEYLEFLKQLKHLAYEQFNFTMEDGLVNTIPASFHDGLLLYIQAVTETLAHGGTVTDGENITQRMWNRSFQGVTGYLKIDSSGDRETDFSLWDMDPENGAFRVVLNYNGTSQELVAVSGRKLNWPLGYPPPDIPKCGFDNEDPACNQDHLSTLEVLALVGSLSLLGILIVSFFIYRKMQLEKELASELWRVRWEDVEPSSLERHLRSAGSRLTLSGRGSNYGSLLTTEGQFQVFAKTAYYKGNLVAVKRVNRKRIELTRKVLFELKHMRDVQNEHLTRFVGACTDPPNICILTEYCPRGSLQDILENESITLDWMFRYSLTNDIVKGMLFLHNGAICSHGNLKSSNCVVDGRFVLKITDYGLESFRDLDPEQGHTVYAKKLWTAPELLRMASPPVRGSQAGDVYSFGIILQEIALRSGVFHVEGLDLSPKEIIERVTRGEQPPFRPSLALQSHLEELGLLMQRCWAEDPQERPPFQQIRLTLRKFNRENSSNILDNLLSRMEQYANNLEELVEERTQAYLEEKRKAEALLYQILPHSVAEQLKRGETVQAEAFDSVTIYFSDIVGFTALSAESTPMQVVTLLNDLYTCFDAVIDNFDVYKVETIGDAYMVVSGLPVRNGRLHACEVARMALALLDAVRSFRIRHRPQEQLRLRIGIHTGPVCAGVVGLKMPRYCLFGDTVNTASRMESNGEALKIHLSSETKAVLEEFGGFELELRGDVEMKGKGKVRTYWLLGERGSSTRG
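HEK293 cells stably expressing human Npr1 and cGMP GloSensor pGS-40F, loaded 2 h with 2% GloSensor reagent, given compound 30 min at room temperature. Luminescence read before and 20 min after 0.1 nM hNppA.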
The depositor's hits bear a star; i = inactive; ? = inconclusive; . = not tested or not shown; ! = repeats disagree; [ ] = remark or other dose. Shown is part of a subset that was picked to be rich in hits. On the % scale 0 is the no-effect control and ±100 the full control effect; potency means the concentration at half of the fitted maximal effect.

SMILES	GPT2 inhibitor	NPR1 antag
COc1ccc(CC(=O)N2CC[C@@H](CC(=O)O)[C@@H](CCN3CCOCC3)C2)cc1	i	1%[70.6 µM]
COc1cccc(CN2CCc3c(cc(C(=O)N4CCN(CC(C)C)CC4)n3C)C2)c1	i	2%
N#Cc1ccc(C(=O)N2CCCN(c3cc(-c4ccc(Cl)cc4)[nH]n3)CC2)cc1	-26%	?
Cc1noc(C)c1-c1cc2c(c(-c3cccc(OC(C)C)c3)c1)C(=O)N(C)C2	3%[88.5 µM]	1.8µM*
CCCC(=O)N1CCC(Oc2cnc3c(ccn3-c3cncnc3)c2)CC1	1%[88.5 µM]	4%[70.6 µM]
Cc1nn(C(=O)CCCC(=O)N2CCC(Cc3nncn3-c3ccccc3)CC2)c2ccccc12	i	-5%
COCCn1c2c([n+](Cc3cnccn3)c1C)C(=O)c1ccccc1C2=O	0.15µM*	.
O=C(NCc1ccc(F)cc1)c1ccc2nccn2c1	-1%[88.5 µM]	-20%[70.6 µM]
COC1=C(OC)C(=O)c2ccccc2C1=O	2.8µM*	.
c1cncc(C2=NOC3(CCN(Cc4cccc5ccccc45)CC3)C2)c1	-2%	?
CC(C)c1ccc(NC(=O)c2ccc(CN3C(=O)NC4(CCOCC4)C3=O)cc2)cc1	5%	10µM*
O=C(c1ccc2c(c1)OCO2)N1CCC(n2cc(-c3nc(-c4ccccc4)no3)nn2)C1 (stereo not drawn)	i	13µM*
CCCNC(=O)c1cccc2c1CCN2C(=O)Nc1ccc(OC)cc1	2%	5µM*
COc1ccccc1C(=O)N1CCC(n2cc(-c3nc(-c4ccccc4)no3)nn2)C1 (stereo not drawn)	2%	13µM*
Cc1[nH]nc2c1C(c1ccc(Cl)cc1)C(C#N)=C(N)O2 (stereo not drawn)	?	-5%
C[S+](=O)([O-])CCn1ncc2cc(OCc3cccc(-c4ccccc4O)c3)ccc21	2%[88.5 µM]	32µM*
COCC(=O)NC1CCN(Cc2ccc(-c3ccsc3)cc2)C1 (stereo not drawn)	i	.
Cc1ccccc1C(=O)N1CCN(c2cc(-c3ccc(F)cc3)[nH]n2)CC1	i	-21%
COCCNC(=O)c1nc2c(o1)CCN(Cc1cccc(F)c1F)CC2	-21%[88.5 µM]	0%[70.6 µM]
FC(F)(F)c1cccc(-c2ncc[nH]2)c1	-17%[88.5 µM]	.
COc1ccc(NC(=O)c2cccc3c2CCN3C(=O)Nc2ccc(F)cc2)cc1	i	2%
CC(=O)Oc1c(-c2ccc(NC(=O)C3CC3)cc2)c(-c2ccc3c(c2)OCO3)nn1-c1cccc(C)c1	14µM*	-5%
COc1ccc(OC2CCN(C3CCCC3)CC2)c(C(=O)NCCCN2CCCC2=O)c1	i	2%
CN1CC(=O)N(C2CCCCC2)Cc2c1ncnc2N1CCN(c2ncccn2)CC1	i	.
O=C1N(Cc2ccccn2)C[C@H]2CN(Cc3ccc(C(F)(F)F)cc3)CCN12	1%[88.5 µM]	?
SMILES	GPT2 inhibitor	NPR1 antag
COC(=O)c1ccccc1Nc1nc(-c2ccccc2)no1	?	-9%
CCNC(=O)c1cccc2c1CCN2C(=O)Nc1ccc(C)cc1	1%	2.2µM*
CCNC(=O)CCc1c(C)nn(-c2ccccc2)c1Oc1ccccc1	1%	-13%
COCCN1CCOc2nc(-c3ccc(Oc4ccccc4)cc3)ncc2C1=O	-11%[88.5 µM]	22µM*
CC(NC(=O)Cc1ccc(N(Cc2ccc(F)cc2)C(=O)c2ccco2)cc1)c1ccccc1 (stereo not drawn)	i	-10%
CN(C)c1ccc(-c2noc([C@@H]3CCCN3Cc3cnc4ccccc4c3)n2)cn1	?	14µM*
O=C(NCC1CCCN(C(=O)c2ccc3[nH]ccc3c2)C1)c1ccc(-c2ccccc2)cc1 (stereo not drawn)	-4%	11µM*
O=C(C[C@@H]1CCNC[C@@H]1Cc1cc(-c2ccc(F)cc2)on1)N1CCC(Cc2ccccc2)CC1	-3%	1%
O=C1c2cnc(-c3ccc(Oc4ccccc4)cc3)nc2OCCN1CC1CC1	-11%[88.5 µM]	7.1µM*
CC(C(=O)N1CC(Oc2ccc(-c3noc(-c4ccncc4)n3)cc2)C1)c1ccccc1 (stereo not drawn)	i	.
CN(Cc1ccco1)C(=O)c1cccc2c1CCN2C(=O)Nc1ccccc1	2%	10µM*
CCN(Cc1ccccc1)C(=O)C1CCN(c2cnn(C)c(=O)c2)C1 (stereo not drawn)	i	.
CC1(CCCCc2ccccc2)COc2ccc(C(=O)NC3CCOCC3)cc2N1 (stereo not drawn)	i	3%[70.6 µM]
CC(C)c1ccc(CN2C[C@@H]3[C@H](C2)N(CCOc2ccccc2)C(=O)C(C)(C)[S+]3(=O)[O-])cc1	-4%	-1%
O=C(CN1C(=O)COc2ccc(C(=O)COc3ccccc3F)cc21)NCc1ccco1	-22%	-6%
C[S+](=O)([O-])CCn1ncc2cc(OCc3cccc(-c4cccc(F)c4)c3)ccc21	-5%[88.5 µM]	40µM*
O=C(c1cccc(Cl)c1)N1CCN(C(=O)c2nnn3c2COC(c2ccccc2)C3)CC1 (stereo not drawn)	i	?
Cc1cc(C)cc(C(=O)N2CCC(Cc3nc(-c4ccccc4)no3)CC2)c1	-7%	?
COc1ccc(NC(=O)c2cccc3c2CCN3C(=O)Nc2ccc(F)cc2)c(C)c1	i	11µM*
CCC(=O)Nc1cnc(-c2ccc(C)cc2)nc1	4%	?
CC1=C(C(=O)OC(C)C)C(c2ccccc2)N2C(CC(=O)NCC3CCCO3)=CSC2=N1 (stereo not drawn)	i	-2%
COc1ccc(-c2nn(-c3ccc(C)cc3C)c(OC(C)=O)c2-c2ccc(NC(C)=O)cc2)c(OC)c1	?	-13%
Cc1cccc(C2c3cc(OCc4nc(C(=O)NC(C)C)co4)ccc3CCN2C(=O)C2CC2)c1 (stereo not drawn)	i	-16%
N#Cc1cc([N+](=O)[O-])c2sc(C(N)=O)[n+]([O-])c2c1	13µM*	.
CC1=NS(=O)(=O)N(Cc2ccccc2)C=C1C(=O)OCc1nc(-c2ccc(F)cc2)no1	-1%	-30%
SMILES	GPT2 inhibitor	NPR1 antag
CCc1noc(-c2cn(C3CCN(C(=O)c4ccc(C#N)cc4)CC3)nn2)n1	i	7%
Cn1nccc1CN1CCn2c(nn(-c3ccc(Cl)cc3)c2=O)C1	i	.
CC1CCC(NC(=O)C2CCN(c3cc(C(F)(F)F)ncn3)CC2)CC1 (stereo not drawn)	i	2.2µM*
CC(C)(C)CC(=O)Nc1cnc(-c2ccc(Cl)cc2)nc1	-5%	3.5µM*
Cc1ccc(Cl)cc1N1CCN(C(=O)CCn2ccn3nc4c(c3c2=O)CCCC4)CC1	i	?
COc1ccc(CN2C(=O)COC[C@@H]2[C@H](O)c2ccc(NC(=O)Cc3ccccc3)cc2)cc1	-6%	2%
CCC(=O)N1CCc2c(C(=O)O)cccc21	2%	-5%
O=C1c2c(O)ccc(O)c2C(=O)c2c(NCCNCCO)ccc(NCCNCCO)c21	10µM*!	.
N#Cc1ccccc1S(=O)(=O)N[C@H]1CO[C@H]2[C@@H]1OC[C@H]2OC(=O)Nc1ccc(Oc2ccccc2)cc1	1%	11µM*
COc1cccc(CNC(=O)N2CC(c3noc(-c4ccncc4)n3)C2)c1	-12%	-13%

Assay outcomes deposited in PubChem by National Center for Advancing Translational Sciences (NCATS).
